# Measurements reported in PubChem BioAssay (Tox21).
# Values joined by “and” are separate entries in the source; they are usually repeats but may differ in a detail not shown here. Equal entries are not always repeated. Inconclusive results are not listed. Where a call stands in place of a potency, no number is given. Some compounds were tested as several samples or in several runs, with calls that do not always agree. Active and inactive are the calls of the source. Unless noted, calls come from the whole dose curve; as a rule, active = well fitted curve in the direction sought with a large enough effect in the repeat runs; inconclusive = weak or mixed curves; inactive = no such curve, though single readings can be large; an effect the other way counts as inactive or inconclusive.
# Legend:
# [1] = qHTS assay for identifying genotoxic compounds that show differential cytotoxicity against isogenic chicken DT40 cell lines with known DNA damage response pathways - wild type cell line (AID 743012); note: nearly all actives have a fitted effect of over 60% in size; note: potency is the fitted concentration of half-maximal effect
# Method in brief: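 Wild type DT40, 300 cells/well, ~0.5 h settle at 37 C/5% CO2; compounds in DMSO added by pintool; 40 h at 37 C/5% CO2; CellTiter-Glo, 30 min RT; luminescence.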
# [2] = qHTS assay for identifying genotoxic compounds that show differential cytotoxicity against isogenic chicken DT40 cell lines with known DNA damage response pathways - Rev3 mutant cell line (AID 743014); note: nearly all actives have a fitted effect of over 55% in size; note: potency is the fitted concentration of half-maximal effect
# [3] = qHTS assay for identifying genotoxic compounds that show differential cytotoxicity against isogenic chicken DT40 cell lines with known DNA damage response pathways - Rad54/Ku70 mutant cell line (AID 743015); note: nearly all actives have a fitted effect of over 60% in size; note: potency is the fitted concentration of half-maximal effect
# [4] = qHTS assay to identify small molecule antagonists of the androgen receptor (AR) signaling pathway - cell viability counter screen (AID 743033; note: nearly all actives have a fitted effect of over 45% in size; note: potency is the fitted concentration of half-maximal effect)
# [5] = qHTS assay to identify small molecule antagonists of the glucocorticoid receptor (GR) signaling pathway - cell viability counter screen (AID 720693); note: nearly all actives have a fitted effect of over 55% in size; note: potency is the fitted concentration of half-maximal effect
# [6] = qHTS assay to identify small molecule antagonists of the androgen receptor (AR) signaling pathway using the MDA cell line - cell viability counter screen (AID 743041; note: nearly all actives have a fitted effect of over 45% in size; note: potency is the fitted concentration of half-maximal effect)
# Method in brief: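 Same-well cytotoxicity was assessed by CellTiter-Fluor in MDA-kb2 AR-luc cells after 16 h of compound treatment under R1881 agonism.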
# [7] = target: Androgen receptor (Homo sapiens) (UniProt P10275); test: qHTS assay to identify small molecule antagonists of the androgen receptor (AR) signaling pathway (AID 743035; active = well fitted inhibition curve with a large enough effect in the signal ratio in the repeat runs, not every such curve was filed as active; the % refers to the signal ratio; note: potency is the fitted concentration of half-maximal effect)
# Chain of Androgen receptor (Homo sapiens) (P10275 whole entry, looked up): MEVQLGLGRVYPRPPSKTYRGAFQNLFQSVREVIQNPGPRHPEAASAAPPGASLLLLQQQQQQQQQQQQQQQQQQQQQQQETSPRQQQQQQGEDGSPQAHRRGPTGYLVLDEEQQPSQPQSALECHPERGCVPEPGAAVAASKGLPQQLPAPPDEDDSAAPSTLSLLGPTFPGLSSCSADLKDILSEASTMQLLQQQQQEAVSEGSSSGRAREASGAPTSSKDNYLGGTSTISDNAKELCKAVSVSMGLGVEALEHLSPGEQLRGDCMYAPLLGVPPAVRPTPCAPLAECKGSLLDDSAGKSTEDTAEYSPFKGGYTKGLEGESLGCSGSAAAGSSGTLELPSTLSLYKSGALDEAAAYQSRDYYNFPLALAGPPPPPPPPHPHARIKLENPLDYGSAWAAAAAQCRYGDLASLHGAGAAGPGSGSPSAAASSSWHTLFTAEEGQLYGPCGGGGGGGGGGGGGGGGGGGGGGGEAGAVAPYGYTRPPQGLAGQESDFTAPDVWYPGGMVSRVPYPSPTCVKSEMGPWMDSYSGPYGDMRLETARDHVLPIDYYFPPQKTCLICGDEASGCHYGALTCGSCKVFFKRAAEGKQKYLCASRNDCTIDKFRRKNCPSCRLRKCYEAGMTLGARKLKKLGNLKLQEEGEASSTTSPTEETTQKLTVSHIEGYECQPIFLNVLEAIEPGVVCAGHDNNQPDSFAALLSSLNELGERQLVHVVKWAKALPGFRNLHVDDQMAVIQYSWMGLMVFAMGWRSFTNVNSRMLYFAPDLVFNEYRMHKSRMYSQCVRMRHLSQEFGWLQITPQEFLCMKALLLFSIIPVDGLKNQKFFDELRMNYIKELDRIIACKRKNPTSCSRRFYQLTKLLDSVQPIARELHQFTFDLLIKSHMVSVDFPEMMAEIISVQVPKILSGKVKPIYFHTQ
# Method in brief: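 Fluorescence from a beta-lactamase FRET substrate (LiveBLAzer B/G, 2 h, room temperature) measured inhibition of R1881-stimulated signaling in GeneBLAzer AR-UAS-bla HEK293 cells exposed to compound for 16 h at 37C.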
# [8] = target: Androgen receptor (Homo sapiens) (UniProt P10275); test: qHTS assay to identify small molecule agonists of the androgen receptor (AR) signaling pathway (AID 743036; active = well fitted activation curve with a large enough effect in the signal ratio in the repeat runs, with a control signal flat, not every such curve was filed as active; the % refers to the signal ratio)
# Method in brief: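 Screening used 2,000 AR-bla HEK293 cells per well, treated 16 h at 37C with test compounds in DMSO alongside positive and DMSO-only controls; beta-lactamase activity was then read by LiveBLAzer B/G FRET fluorescence after 2 h at room temperature.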
# [9] = target: Androgen receptor (Homo sapiens) (UniProt P10275); test: qHTS assay to identify small molecule agonists of the androgen receptor (AR) signaling pathway using the MDA cell line (AID 743040; note: nearly all actives have a fitted effect of over 20% in size)
# Method in brief: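 Human breast carcinoma MDA-kb2 reporter cells (MMTV-luc, AR/GR elements) were treated for 16 h at 37C in 0% CO2 following a 5 h settling period. Signal was quantified by ONE-Glo luminescence.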
# [10] = target: Androgen receptor (Homo sapiens) (UniProt P10275); test: qHTS assay to identify small molecule antagonists of the androgen receptor (AR) signaling pathway using the MDA cell line (AID 743042; note: nearly all actives have a fitted effect of over 55% in size; note: potency is the fitted concentration of half-maximal effect)
# Method in brief: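 MDA-kb2 breast carcinoma cells carrying MMTV-luciferase (AR/GR responsive) were co-treated with compounds and the agonist R1881 for 16 h at 37C. Inhibition read as ONE-Glo luminescence; CellTiter-Fluor fluorescence measured in parallel for cytotoxicity.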
structure (smiles),measurement,setting,value
O=C(O)CCc1ccccc1,Potency,[1],inactive
same,Potency,[2],inactive
same,Potency,[3],inactive
same,Potency,[4],inactive
NC(N)=NC(=O)Cc1c(Cl)cccc1Cl,Potency,[5],inactive
same,Potency,[2],inactive
same,Potency,[3],inactive
same,Potency,[4],inactive
same,Potency,[6],inactive
N[C@@H]1CONC1=O,Potency,[1],inactive
same,Potency,[2],inactive
same,Potency,[3],inactive
same,Potency,[4],inactive
same,Potency,[6],inactive
c1ccc2cc3c(ccc4ccccc43)cc2c1,Potency,[5],inactive
same,Potency,[2],inactive
same,Potency,[3],inactive
same,Potency,[4],inactive
C1COC(NC(C2CC2)C2CC2)=N1,Potency,[5],inactive
same,Potency,[1],inactive
same,Potency,[6],inactive
CC(C)C(=O)c1c(C(C)C)nn2ccccc12,Potency,[5],inactive
same,Potency,[2],inactive
same,Potency,[4],inactive
same,Potency,[6],inactive
CC(C)CCOC(=O)c1ccc(N(C)C)cc1,Potency,[5],inactive
same,Potency,[4],inactive
COc1ccc(Cc2cnc(N)nc2N)cc1OC,Potency,[5],inactive
same,Potency,[4],inactive
same,Potency,[7],inactive
same,Potency,[8],inactive
same,outcome,[9],inactive
same,Potency,[6],inactive
same,Potency,[10],inactive
Cc1ccc(S(=O)(=O)Oc2ccc(N=Nc3ccc(-c4ccc(N=Nc5c(O)ccc6cc(S(=O)(=O)O)cc(S(=O)(=O)O)c56)c(C)c4)cc3C)cc2)cc1,Potency,[5],inactive
same,Potency,[2],27.4 µM (active) and 17.8 µM (active)
same,Potency,[3],54.7 µM (active) and 11.2 µM (active)
same,Potency,[4],inactive
same,Potency,[7],inactive
same,Potency,[8],inactive
same,outcome,[9],inactive
CC(C)(C)c1ccc(O)c(C(C)(C)C)c1,Potency,[1],27.3 µM (active)
same,Potency,[2],27.2 µM (active) and 24.3 µM (active)
same,Potency,[3],30.5 µM (active) and 27.3 µM (active)
same,Potency,[6],inactive
CCCC(=O)c1ccccc1,Potency,[5],inactive
same,Potency,[3],inactive
same,Potency,[4],inactive
same,Potency,[7],inactive
same,outcome,[9],inactive
same,Potency,[10],inactive
CN(C)c1ccc2nc3ccc(=[N+](C)C)cc-3sc2c1,Potency,[1],473 nM (active) and 2.34 µM (active) and 686 nM (active)
same,Potency,[2],750 nM (active) and 587 nM (active) and 686 nM (active)
same,Potency,[3],422 nM (active) and 262 nM (active) and 386 nM (active)
same,Potency,[4],1.87 µM (active) and 3.09 µM (active)
CCCCOCCOC(=O)c1ccccc1C(=O)OCCOCCCC,Potency,[5],inactive
same,Potency,[2],42.4 µM (active) and 27.3 µM (active)
same,Potency,[3],42.4 µM (active) and 61.1 µM (active)
same,Potency,[4],53.8 µM (active) and inactive
same,Potency,[6],inactive
Cc1c(O)cccc1C(=O)N[C@@H](CSc1ccccc1)[C@H](O)CN1C[C@H]2CCCC[C@H]2C[C@H]1C(=O)NC(C)(C)C,Potency,[1],11.9 µM (active) and 29.8 µM (active)
same,Potency,[2],13.3 µM (active) and 23.7 µM (active)
same,Potency,[3],13.3 µM (active) and 18.8 µM (active)
same,Potency,[4],19 µM (active) and 16.9 µM (active)
same,Potency,[7],10.7 µM (active) and 6.74 µM (active)
same,outcome,[9],inactive
same,Potency,[6],27.8 µM (active) and 59.5 µM (active)
same,Potency,[10],26.6 µM (active) and 29.8 µM (active)
C[N+]1([O-])CCOCC1,Potency,[1],inactive
same,Potency,[2],inactive
same,Potency,[3],inactive
same,Potency,[4],inactive
same,Potency,[6],inactive
Nc1ccc(O)cc1,Potency,[5],15.1 µM (active) and 25.5 µM (active)
same,Potency,[4],inactive
same,Potency,[8],inactive
same,outcome,[9],inactive
same,Potency,[6],29.8 µM (active) and 48.6 µM (active) and 56.6 µM (active)
same,Potency,[10],5.96 µM (active) and 12.2 µM (active) and 25.3 µM (active)
COc1ccc(CCN2CCC(Nc3nc4ccccc4n3Cc3ccc(F)cc3)CC2)cc1,Potency,[1],5.96 µM (active) and 7.01 µM (active)
same,Potency,[2],7.5 µM (active) and 6.25 µM (active)
same,Potency,[3],8.41 µM (active) and 8.82 µM (active)
same,Potency,[4],21.3 µM (active) and 6.3 µM (active)
same,Potency,[6],39.4 µM (active)
CC[C@@H](N)CO,Potency,[1],inactive
same,Potency,[2],inactive
same,Potency,[3],inactive
same,Potency,[4],inactive
same,Potency,[6],inactive
O=C(Nc1ccccc1SSc1ccccc1NC(=O)c1ccccc1)c1ccccc1,Potency,[1],2.45 µM (active) and 1.37 µM (active)
same,Potency,[2],1.38 µM (active) and 1.72 µM (active)
same,Potency,[3],2.45 µM (active) and 1.72 µM (active)
same,Potency,[4],11 µM (active) and 19.5 µM (active)
CCCCCCCCCCCCCCCCCl,Potency,[5],inactive
same,Potency,[2],inactive
same,Potency,[3],inactive
same,Potency,[4],inactive
CC1=CC(=O)c2ccccc2C1=O,Potency,[1],21.1 µM (active) and 13.7 µM (active)
same,Potency,[2],23.7 µM (active) and 12.2 µM (active)
same,Potency,[3],26.6 µM (active) and 15.4 µM (active)
same,Potency,[4],inactive and 21.9 µM (active)
same,Potency,[7],inactive
same,outcome,[9],inactive
same,Potency,[10],inactive and 30.6 µM (active)
CC(C)(C)NCC(O)c1cc(O)cc(O)c1 (stereo not drawn),Potency,[1],inactive
same,Potency,[3],inactive
same,Potency,[4],inactive
same,Potency,[6],inactive
O=C(O)c1cn(-c2ccc(F)cc2)c2cc(N3CCNCC3)c(F)cc2c1=O,Potency,[5],inactive
same,Potency,[2],inactive
same,Potency,[4],inactive
same,Potency,[6],inactive
COC(=O)/C=C/c1ccccc1,Potency,[5],inactive
same,Potency,[1],inactive
same,Potency,[4],inactive
same,Potency,[6],inactive
CC(=O)OCC1=C(C(=O)O)N2C(=O)[C@@H](NC(=O)Cc3cccs3)[C@H]2SC1,Potency,[5],inactive
same,Potency,[3],inactive
same,Potency,[4],inactive
same,Potency,[6],inactive
CCc1cc(C(C)(C)C)c(O)c(C(C)(C)C)c1,Potency,[5],inactive
same,Potency,[2],inactive and 15.4 µM (active)
same,Potency,[3],inactive
same,Potency,[4],inactive
Cc1ccc(-c2cc(C(F)(F)F)nn2-c2ccc(S(N)(=O)=O)cc2)cc1,Potency,[1],23.7 µM (active) and 27.3 µM (active)
same,Potency,[2],21.1 µM (active) and 54.3 µM (active) and 24.3 µM (active)
same,Potency,[3],29.8 µM (active) and 54.3 µM (active) and 24.3 µM (active)
same,Potency,[4],34.5 µM (active) and 43.6 µM (active)
same,Potency,[7],23.9 µM (active)
same,Potency,[8],inactive
same,outcome,[9],inactive
same,Potency,[6],inactive
same,Potency,[10],inactive and 60.9 µM (active) and 68.6 µM (active)
